# Measured values as given in the supplement of paper PMC3334620.
# In all, about 33,000 sequences were measured (“E-score (-0.5 to 0.5)”: median about -0.016, highest 2% from about 0.32 on). The sample as a whole holds a higher share of the highest values than the screen did.
# Biological target: T1, Stp1 (UniProt B3LFK1)
# T1 sequence: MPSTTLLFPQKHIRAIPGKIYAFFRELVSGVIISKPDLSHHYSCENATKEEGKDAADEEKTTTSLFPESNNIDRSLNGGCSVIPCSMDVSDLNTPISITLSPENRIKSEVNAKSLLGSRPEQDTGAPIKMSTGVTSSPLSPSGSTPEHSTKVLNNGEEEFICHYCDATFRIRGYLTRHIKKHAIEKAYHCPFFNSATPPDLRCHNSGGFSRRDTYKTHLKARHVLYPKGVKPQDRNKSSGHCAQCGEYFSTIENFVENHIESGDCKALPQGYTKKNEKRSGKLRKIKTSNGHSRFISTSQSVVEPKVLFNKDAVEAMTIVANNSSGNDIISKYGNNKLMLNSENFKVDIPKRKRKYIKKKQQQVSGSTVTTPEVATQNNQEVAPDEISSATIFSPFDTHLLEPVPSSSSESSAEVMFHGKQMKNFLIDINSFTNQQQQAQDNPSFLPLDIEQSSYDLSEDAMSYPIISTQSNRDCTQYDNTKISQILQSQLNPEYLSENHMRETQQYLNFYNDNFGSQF
# Assay: PBM E-score (8-mer binding enrichment) (E-score (-0.5 to 0.5)); higher = stronger / more preferred TF binding
# Conditions: protein concentration: 200 nM; construct: GST-full length
# Description: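 Universal 'all 10-mer' protein binding microarrays (Agilent AMADID 015681) probed with GST-tagged S. cerevisiae TFs (full-length or DBD) made by in vitro transcription/translation (PURExpress), about 100-200 nM. Bound TF was detected with fluorescent anti-GST. Each ungapped 8-mer (which stands for itself and its reverse complement) is scored by the PBM enrichment score (E-score), a modified Wilcoxon-Mann-Whitney statistic from -0.5 to +0.5, computed with the Universal PBM Analysis Suite. Scale: above 0.35 generally sequence-specific binding.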
row,Sequence,PBM E-score
1,AGGCATTC,0.106
2,AGGTGAGA,-0.0297
3,AGCATGCG,0.016
4,ATGCGCGG,0.307
5,ATACTCGC,-0.0916
6,AATCCGCG,0.111
7,GGCCGTGA,0.126
8,ACACGGGC,0.0838
9,CTCGTGCC,0.294
10,CGGGCACG,0.139
11,TCTCGGCA,0.045
12,CACAGTAA,0.209
13,ACGCACGG,0.419
14,ATACGGCA,0.483
15,CGGCATAC,0.27
16,ACCGTGGA,0.0243
17,AGACTTTC,-0.256
18,GAGAGGCA,0.208
19,CCATGCCG,0.336
20,ACCGAAAT,0.0238
21,ATCTATTG,0.0947
22,CTCCGCGC,0.227
23,CACCGCTC,-0.0467
24,ATTACGGG,-0.199
25,GGGAGACC,-0.355
26,ATGTTTCG,0.147

row,Sequence,PBM E-score
1,ATGGCGCA,0.0846
2,ACGGGGCC,-0.0286
3,CCGCGGGA,0.218
4,AGCGCCCC,0.0659
5,AAAGCAAC,0.0791
6,GGCAAGAA,0.22
7,AGGCAATC,0.114
8,AGTCGCCA,-0.199
9,ACTCACAA,-0.0902
10,CTCGGCAC,0.3
11,CCACGGGG,-0.124
12,ATCGCCGC,0.45
13,AGGCGTCA,0.172
14,AAAGGCAA,0.263
15,ACTCGCTG,0.0353
16,GAAGTGAC,-0.0146
17,ACATAAGC,0.00404
18,CCCGGCTA,-0.148
19,ATTTCCGG,-0.0307
20,GACACGCC,0.105
21,CGCGTCCG,-0.0671
22,GCGGCAGA,0.261
23,ACGGAGCT,0.087
24,CGAGTCCG,0.128
25,AAGACGGC,0.318
26,CACTCTGC,-0.129

row,Sequence,PBM E-score
1,ACCGGCAC,0.301
2,GGCATTAA,0.319
3,ACGGCGTC,0.472
4,GTACGGCA,0.48
5,GCGCAAAA,0.227
6,ATGAGGCG,0.35
7,AAAAGGCT,0.0632
8,ATGCCGTG,0.484
9,TCGGCCCA,-0.116
10,AAACGCCC,0.231
11,AGCAGGCT,-0.098
12,ATCTCCTC,-0.209
13,GCGCCTAC,0.35
14,AACGCACA,-0.0113
15,CGAGGGCG,-0.052
16,CCCGCCGA,-0.0885
17,AGCGGCGA,0.386
18,AAACGGCG,0.481
19,CCAGAACC,-0.154
20,ACGAGGCG,0.457
21,ATCAGGGA,-0.201
22,AACGGGCG,0.154
23,ATCTAAAG,-0.0363
24,AGTAGTCG,-0.0173
25,ACGGTCTC,-0.041
26,CAAAGCCC,-0.0858

row,Sequence,PBM E-score
1,GTGCCTAA,0.184
2,CAGTCTGG,-0.218
3,AAGGGCGG,-0.0196
4,CTCGGTTA,-0.119
5,ACTGGCAG,0.0412
6,AGCACGGG,0.14
7,CACCATTC,0.0105
8,CGGCTTGA,0.0356
9,CGCGGCAG,0.378
10,CAAGCGGC,0.466
11,ATATGCCC,-0.155
12,CCTGCGGA,0.0839
13,AGGGCACC,0.0197
14,AGCGGCAA,0.321
15,CACGGTAG,-0.0367
16,AGACGGCT,0.343
17,TACCCTAA,-0.0225
18,CTAGAGTC,-0.33
19,GCGATGCC,0.319
20,CGACTAGC,-0.13
21,CGTGCCCC,0.0449
22,CGACTGCG,-0.098
23,ATGCGGTA,0.0546
24,AGGCGTTA,0.236
25,GCGGCAGC,0.334
26,CATCACTC,-0.0239

row,Sequence,PBM E-score
1,ACCTAGCC,-0.186
2,ACACACGG,0.356
3,AACGCCTT,0.328
4,GCGCCCCA,0.353
5,TCCCATCA,-0.201
6,CCGTTAGC,0.0331
7,ATCGGCAA,0.106
8,ATGCGGTG,-0.103
9,AGTTAAGG,-0.0459
10,ACGCCGCA,0.476
11,AACTCTAC,-0.212
12,AGCCAAAG,-0.00729
13,CAACCACG,0.0433
14,ACCGCACA,-0.0115
15,AACTAACC,0.117
16,ACCGCGGC,0.384
17,CCTAAGCC,-0.355
18,AAGCCGTC,0.296
19,CAACGGAA,0.123
20,CCCGCGGC,0.411
21,CGCGCAAA,0.198
22,TATTGAGA,0.0944
23,ATGCAGGA,-0.258
24,CGCCGAAG,0.13
25,AGCCGTAT,0.435
26,AGAGAGCA,-0.213

row,Sequence,PBM E-score
1,CTCGGCTC,0.029
2,GCCGTAAA,0.369
3,ACCTTTCT,-0.0776
4,ACGTTTAT,0.0901
5,AGGAGGAT,-0.107
6,AAGTGCCC,0.079
7,ATATGCCA,0.153
8,GGCACTAA,0.392
9,ACGCGCTG,0.119
10,TACGGCCA,0.214
11,AAATGCCG,0.443
12,AAGGCCGT,0.358
13,AGCAAGGC,0.29
14,GCGCGAGA,0.107
15,ACTGTGAA,0.0195
16,CCAGCGGC,0.256
17,GCCGTTCC,0.432
18,CGCGATTC,0.118
19,AGATAGTA,0.0718
20,GCGGCAAC,0.384
21,GGCGCGTA,0.186
22,AAGCGTAC,-0.161
23,CAGCGGCA,0.3
24,AGTGCCTG,-0.0958
25,AGCTCATC,-0.307
26,AGCCGTCC,0.308

row,Sequence,PBM E-score
1,ATGACTTC,0.00281
2,ACGTTCCG,-0.106
3,CCGTGACG,0.109
4,CAATACGG,0.32
5,CAGAGTCG,-0.204
6,CACAGAAA,-0.00471
7,AAACGGGT,0.188
8,GCCGTAAC,0.33
9,CCTTTTGC,0.214
10,CCGCCGAA,0.216
11,GATGGCAC,0.196
12,AAGACGCC,0.321
13,CGATAAGA,0.0597
14,CGGGCACC,0.237
15,AGTAGTGA,-0.0104
16,CTATGCCC,-0.0982
17,GGTATCCA,0.0649
18,CCTCCCAC,-0.132
19,AGGCACAA,0.288
20,GGAGATAC,-0.0561
